# Pf growth 48h – inhibits P. falciparum growth in the first generation, 48 h; P. falciparum luciferase growth in erythrocytes, 48 h; Potency, µM (highest dose often 28.7 µM), without a hit: top-dose activity change, negative = inhibition, actives largely listed as inhibitors; actives 5.9% (n = 310,000); AID 504832; active = well fitted inhibition curve with a large enough effect; inconclusive = small, poorly fitted or top-dose-only effect, or another doubt; inactive = no such curve, though single readings can be large or run the other way; also: % is scaled to controls: 0 for no effect and ±100 for the full control effect
#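 In quantitative HTS format, infected erythrocytes bearing luciferase-reporter parasites were treated for a single generation at 37 C. Luminescence after adding detection reagent served as the growth measure.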
# SARS PLP yeast – SARS-CoV PLP inhibition in yeast; S. cerevisiae expressing SARS-CoV PLpro, growth rescue; Potency, µM (top dose mostly 32.9 µM), without a hit: top-dose activity, positive = growth rescue, actives largely listed as activators; actives 0.19% (n = 330,000); AID 485353; also: 0% is about no effect; nearly all actives have a fitted effect of over 55% in size
# NS1 function inh – influenza NS1 inhibition; actives 0.4% (n = 270,000); Potency, µM (doses to about 46.1 µM), inactives show at the top dose activity, positive = more growth; also: actives are rising curves; nearly all actives have a fitted effect of over 50% in size
#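 OD600 was taken as the measure of yeast growth restored by compound in an NS1-expressing S. cerevisiae strain. Cells had been washed out of glucose medium and diluted 1:100 into galactose -URA medium, pH 6.0.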
# Pf growth 96h – P. falciparum growth inhibition at 96 hour, primary screen for plastid delayed-death inhibitors; P. falciparum luciferase reporter growth, 96 h; Potency, µM (titrated, usually from 28.7 µM), for inactives: at the highest dose activity change, negative = inhibition, hits mostly inhibitors; actives 6.9% (n = 320,000); AID 504834; active = well fitted inhibition curve with a large enough effect; inconclusive = small, poorly fitted or top-dose-only effect, or another doubt; inactive = no such curve, though single readings can be large or run the other way; also: % is scaled to controls: 0 for no effect and ±100 for the full control effect
#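 96 h incubation, 37 C, 5% CO2, of luciferase-reporter P. falciparum-infected RBCs (2% hematocrit, 0.05% parasitemia final) with test compounds; endpoint luminescence.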
# Numbers without * were called inactive; u = inconclusive; x = no result shown; [ ] = another dose, or the depositor's remark. An excerpt weighted towards active compounds, which were near 10% of everything screened. Unless noted, calls follow the shape of the full dose curve. Potency is read from the fitted curve at half-maximal effect.
SMILES,Pf growth 48h,SARS PLP yeast,NS1 function inh,Pf growth 96h
COc1cccc(C2c3[nH]c4ccccc4c3C[C@H]3C(=O)N(c4ccccc4C(=O)NCCCN4CCOCC4)C(=O)N23)c1 (stereo partly specified),15µM*,6%,-11%,12µM*
Cc1ccc(-n2nc3c(=O)n(CCCC(=O)NCc4cccc(Cl)c4)nc(C)c3c2C)cc1,9.3µM*,-2%,-1%,u
S=c1[nH]c(-c2ccc(Br)cc2)cn1CCc1ccccc1,u,-4%,x,13µM*
FC(F)(F)c1cccc(-c2noc(CN3CCOCC3)n2)c1,12%,11%,-3%,34%
COc1ccc(/C=C/c2nc(S(=O)(=O)c3ccccc3)c(NCCCN(C)C)o2)cc1OC,12µM*,-3%,2%,u
CCOC(=O)c1cc2c(nc1C)-c1cc(Cl)cc(Cl)c1OC2O (stereo unspecified),6.6µM*,-5%,6%,4.7µM*
O=C1C(=O)N(CC2CCCO2)C(c2ccco2)/C1=C(/O)c1ccc(F)cc1 (stereo unspecified),-6%,-1%,7%,12%
CN(C)S(=O)(=O)c1cccc(COC(=O)CNC(=O)c2ccc(Br)o2)c1,48%,0%,x,31%
CN(CCN(C)C(C)(C)C)C(=O)C(c1ccccc1)c1ccccc1,-4%,0%,3%,1%
CCOC(=O)N1CCN(c2ncnc3c2oc2nc(C(C)C)c4c(c23)CCC4)CC1,7%,3%,-50%,-23%
CC(C)Cn1c(N)c(C(=O)CSc2nc3ncc(Cl)cc3[nH]2)c(=O)n(C)c1=O,u,0%,x,10µM*
O=C(N=C1SCC(=O)N1c1ccccc1Cl)c1ccccc1,150%,0%,x,u
CNC(=S)N/N=C/c1ccc2c(c1)OCCO2,47%,2%,u,58%
CC(C)CN1CCC(=O)N([C@H](COc2ccccc2)Cc2ccccc2)CC1,u,4%,-16%,12µM*
COC(=O)c1ccc(NC(=S)NCCc2ccc(OC)cc2)cc1,u,0%,9%,-13%
CC1Cc2cc(-c3csc(NC(=O)Cc4cccs4)n3)ccc2N1S(C)(=O)=O (stereo unspecified),13µM*,-3%,-3%,u
O=C(NCc1ccccn1)C1CC(c2ccc(Cl)c(Cl)c2)=NO1 (stereo unspecified),4%,-5%,-4%,0%
C#CCN1Cc2ccccc2Oc2cc(Br)ccc2S1(=O)=O,x,-47%,x,x
COc1ccccc1N1CCN(C(c2ccccc2Cl)c2nnnn2C(C)(C)C)CC1 (stereo unspecified),u,x,-32%,u
CCCCCC1=NN2C(=O)CC(=O)N=C2S1,-3%,6%,0%,11%
Cc1cc(NC(=O)CCC(=O)N(c2ccccc2)C(C(=O)NC2CCCC2)c2ccccc2F)no1 (stereo unspecified),u,1%,9%,u
CCCNC(=O)CS(=O)Cc1nc(-c2ccc(OC)cc2)oc1C (stereo unspecified),x,13%,4%,15µM*
Fc1cccc(Cl)c1CNCc1cccnc1,11%,9%,9%,12µM*
CCCOc1ccccc1C(=O)Nc1ccc(S(=O)(=O)N2CCN(C)CC2)cc1,u,-3%,-9%,-22%
C[C@]12C=CC(=O)C=C1CC[C@@H]1C2[C@@H](O)C[C@@]2(C)C1CC[C@]2(O)C(=O)COC(=O)CCC(=O)O (stereo partly specified),-16%[0.00184 µM],7%,0%,25%
SMILES,Pf growth 48h,SARS PLP yeast,NS1 function inh,Pf growth 96h
CC(=O)N1CCOc2ccc(S(=O)(=O)N3CCC(C(=O)Nc4ccc(F)cc4)CC3)cc21,u,u,-4%,15µM*
NS(=O)(=O)c1cc(Cl)c(NC(=O)COC(=O)c2ccccn2)c(Cl)c1,-19%,9%,x,-28%
O=C(Nc1ccc(Br)cn1)C1CCCN1S(=O)(=O)c1ccccc1 (stereo unspecified),-16%,2%,-1%,2%
COc1cc(C(CC(=O)N2CCN(c3ccccc3)CC2)c2c(OC)cc(OC)c3ccc(=O)oc23)cc(OC)c1OC (stereo unspecified),5.9µM*,4%,u,4.7µM*
C/C(=N\NC(=O)c1nnn(-c2nonc2N)c1-c1cccs1)c1ccc(O)cc1,12µM*,18%,12%,12µM*
Cc1ccc(OCC(=O)Nc2ccc(S(=O)(=O)N3CCOCC3)cc2)c(Br)c1,10µM*,0%,-2%,u
O=C(COc1ccccc1)NNc1c2ccccc2nc2ccccc12,5.2µM*,-19%,-6%,-12%
CC(OC(=O)c1ccc(Cl)nc1)C(=O)Nc1ccc2c(c1)OCO2 (stereo unspecified),2%,-2%,x,3%
COc1ccc(NC(=O)CSc2ccc(NC(C)=O)cc2)cc1S(=O)(=O)N1CCOCC1,x,1%,x,x
Cc1cc(C)nc(NC(=S)Nc2ccccc2)n1,71%,0%,0%,42%
COc1ccc(C)cc1NC(=O)C(Sc1nncn1C)c1ccccc1 (stereo unspecified),-16%,-1%,x,46%
O=P(O)(OCc1ccccc1)OCc1ccccc1,24%,-19%,x,48%
